# Source: PubChem BioAssay (NCATS)
# Results filed as inconclusive are left out. Entries that show only a call come without a potency. Calls of active or inactive are those of the source. Unless noted, the call rests on the fitted dose curve; in most records, active means well fitted curve in the direction sought with a large enough effect; inconclusive means small, poorly fitted or top-dose-only effect, or another doubt; inactive means no such curve, though single readings can be large; an effect the other way counts as inactive or inconclusive.
# Key:
# [1] = NCATS anti-infectives library activity on HEK293 viability as a counter-qHTS vs the C. elegans viability qHTS (AID 1745854);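 further: HEK293 cells exposed to compounds for 24 hr before the viability read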
# Summary of the method: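 Compounds were acoustically plated (several concentrations, 1:5, final up to 41.7 uM), then 1500 HEK293 cells added per well and incubated 24 hr at 37C, 5% CO2. CellTiter-Glo was added and luminescence read after 10 min.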
# [2] = NCATS anti-infectives library activity on the primary C. elegans qHTS viability assay (AID 1745855; calls by dose curve; further: potency means the concentration at half of the fitted maximal effect)
# Summary of the method: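 Viability read-out is GFP fluorescence of PE254-GFP-FLuc C. elegans, measured by laser cytometry (488 nm) at day 0, 3 and 7. Ten L1 worms per well were incubated 7 days at 21 °C with compounds and bacterial capsules in S medium.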
# [3] = target: Glutathione peroxidase 1 (Homo sapiens) (UniProt P07203); test: Primary qHTS Assay for Inhibitors of Recombinant Selenoprotein Glutathione Peroxidase 1 (GPX1) (AID 1845191); further: nearly all actives have a fitted effect of over 65% in size
# Summary of the method: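 10 nM GPX1 + cpd, 30 min RT; start w/ 1 mM GSH, 0.5 mM cumene hydroperoxide, 0.5 mM NADPH, 100 nM GR, 0.01% BSA; buffer 50 mM Tris-HCl pH 7.5, 2 mM EDTA, 150 mM NaCl; Fl 340/450, 0 & 15 min.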
# [4] = target: Phospholipid hydroperoxide glutathione peroxidase GPX4 (Homo sapiens) (UniProt P36969); test: Primary qHTS Assay for Inhibitors of Recombinant Selenoprotein Glutathione Peroxidase 4 (GPX4) (AID 1845192); further: nearly all actives have a fitted effect of over 65% in size; further: potency means the concentration at half of the fitted maximal effect
# Summary of the method: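 NADPH consumption, followed by fluorescence at 340/450 nm between 0 and 15 min, reports GPX4 activity via coupled glutathione reductase (100 nM). Enzyme 200 nM was pre-exposed to compound 30 min; 0.5 mM cumene hydroperoxide and 1 mM GSH served as substrates.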
# [5] = Primary fluorescence-based thiol-reactive (MSTI) qHTS assay for identification of artifact compounds. (AID 1845221);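 further: thiol-reactive compounds lower the probe fluorescence signal; nearly all actives have a fitted effect of over 65% in size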
# Summary of the method: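 Compounds were incubated 1 h at room temperature in the dark with the MSTI probe (4 uM) in PBS pH 7.4, 2% DMSO. Signals were normalized between Acetyl-MSTI and MSTI.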
# [6] = Primary redox qHTS assay for identification of artifact compounds. (AID 1845223)
# Summary of the method: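 Amplex Red (25 uM) and HRP (250 mU/mL) in HBSS, with compounds for 15 min, then 250 uM DTT for 30 min, room temperature, dark. Fluorescence 525/598 nm read; normalized to DMSO and 10 uM DA3003; Hill fit.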
# [7] = target: Luciferin 4-monooxygenase (Photinus pyralis) (UniProt P08659); test: Primary firefly luciferase (FLuc) qHTS assay for identification of artifact compounds. (AID 1845220); further: nearly all actives have a fitted effect of over 60% in size
# Summary of the method: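 FLuc 10 nM; luciferin 10 uM; ATP 10 uM; Tris-acetate pH 7.6, Mg-acetate 10 mM; 15 min RT preincubation; 5 min reaction; luminescence.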
# [8] = tested on: Nanoluciferase (engineered Oplophorus gracilirostris luciferase); test: Primary Nanoluciferase (NLuc) qHTS assay for identification of artifact compounds. (AID 1845222);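 further: NLuc secreted into diluted conditioned medium of S16 cells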
# Summary of the method: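 NLuc from S16 cell medium (1:55) plus test compounds, 15 min, room temperature. Luminescence after Nano-Glo (1:100) addition, 5 min.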
# [9] = target: Catechol O-methyltransferase (Homo sapiens) (UniProt P21964); test: Confirmatory Screen for Target Class Profiling of Small Molecule Inhibitors of Methyltransferases (AID 1745852; calls by dose curve; further: potency means the concentration at half of the fitted maximal effect); conditions: MTase-Glo luminescence, SAH detection, recombinant enzyme; measured here: COMT max response; stronger effect = lower value
# [10] = target: Guanidinoacetate N-methyltransferase (Homo sapiens) (UniProt Q14353); test: as above; conditions: activity change, negative = inhibition: at 57.3 µM (top of the series) unless noted
# [11] = target: Nicotinamide N-methyltransferase (Homo sapiens) (UniProt P40261); test: as above; conditions: MTase-Glo luminescence, SAH detection, recombinant enzyme; measured here: NNMT max response; stronger effect = lower value
# [12] = target: Phenylethanolamine N-methyltransferase (Homo sapiens) (UniProt P11086); test: as above; conditions: MTase-Glo luminescence, SAH detection, recombinant enzyme; measured here: PNMT max response; stronger effect = lower value
# [13] = Viability counterscreen for antagonist of constitutive androstane receptor (CAR) against the NCATS DSHEA and TCM libraries (AID 1794837);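 further: compound exposure lasted 24 h before viability reading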
# Summary of the method: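 HepG2-CYP2B6-hCAR cells (2,500/well) were allowed to attach for 5 h, then exposed to compounds with 48 uM CITCO for 24 h at 37C. Viability was read by CellTiter-Fluor fluorescence after 1 h.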
# [14] = Viability counterscreen for agonist of constitutive androstane receptor (CAR) against the NCATS DSHEA and TCM libraries (AID 1794838);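 further: HepG2 cells with CYP2B6 reporter and hCAR plus 0.75 µM PK11195 antagonist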
# Summary of the method: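 HepG2-CYP2B6-hCAR cells (2,500/well) attached 5 h, then got compounds plus 0.75 uM PK11195 final. After 24 h at 37C, viability read by CellTiter-Fluor fluorescence (Ex/Em 405/540 nm).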
# [15] = HepG2 viability counterscreen (readout 2: ATP content) against the NCATS DSHEA and TCM libraries (AID 1794840);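 further: HepG2 cells exposed to substances for about 24 h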
# Summary of the method: (§1)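 HepG2 cells (1,000 cells/well) attached ~4 h, then treated ~24 h at 37C with substances. Protease activity read by GF-AFC (25 uM final, 30 min, Ex/Em 380/510 nm); ATP content then by CellTiter-Glo luminescence.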
# [16] = HepG2 viability counterscreen (readout 1: protease activity) against the NCATS DSHEA and TCM libraries (AID 1794841);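 further: cells exposed to compounds for about 24 h before the protease read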
# Summary of the method: as §1
# Chain of Nicotinamide N-methyltransferase (Homo sapiens) (P40261 whole entry, looked up): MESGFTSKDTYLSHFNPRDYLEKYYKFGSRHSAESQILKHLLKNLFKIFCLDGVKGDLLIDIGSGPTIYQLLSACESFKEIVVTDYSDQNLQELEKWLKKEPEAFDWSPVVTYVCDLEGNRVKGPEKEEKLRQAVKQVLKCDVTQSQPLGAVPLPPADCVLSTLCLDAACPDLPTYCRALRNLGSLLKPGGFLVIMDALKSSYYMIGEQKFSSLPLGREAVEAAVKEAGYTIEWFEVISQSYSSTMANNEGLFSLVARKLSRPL
# Chain of Catechol O-methyltransferase (Homo sapiens) (P21964 whole entry, looked up): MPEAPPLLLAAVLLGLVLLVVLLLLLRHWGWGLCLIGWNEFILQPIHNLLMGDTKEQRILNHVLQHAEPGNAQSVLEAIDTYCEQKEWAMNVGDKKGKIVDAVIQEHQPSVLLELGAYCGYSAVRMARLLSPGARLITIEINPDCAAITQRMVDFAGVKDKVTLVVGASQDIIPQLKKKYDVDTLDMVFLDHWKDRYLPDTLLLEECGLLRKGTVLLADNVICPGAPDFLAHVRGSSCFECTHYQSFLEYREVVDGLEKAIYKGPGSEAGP
# Chain of Phospholipid hydroperoxide glutathione peroxidase GPX4 (Homo sapiens) (P36969 whole entry, looked up): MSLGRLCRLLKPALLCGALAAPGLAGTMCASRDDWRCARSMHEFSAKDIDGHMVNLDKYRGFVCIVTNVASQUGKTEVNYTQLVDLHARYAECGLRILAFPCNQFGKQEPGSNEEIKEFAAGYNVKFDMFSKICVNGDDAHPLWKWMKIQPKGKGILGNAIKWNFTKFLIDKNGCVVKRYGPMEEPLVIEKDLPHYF
# Chain of Phenylethanolamine N-methyltransferase (Homo sapiens) (P11086 whole entry, looked up): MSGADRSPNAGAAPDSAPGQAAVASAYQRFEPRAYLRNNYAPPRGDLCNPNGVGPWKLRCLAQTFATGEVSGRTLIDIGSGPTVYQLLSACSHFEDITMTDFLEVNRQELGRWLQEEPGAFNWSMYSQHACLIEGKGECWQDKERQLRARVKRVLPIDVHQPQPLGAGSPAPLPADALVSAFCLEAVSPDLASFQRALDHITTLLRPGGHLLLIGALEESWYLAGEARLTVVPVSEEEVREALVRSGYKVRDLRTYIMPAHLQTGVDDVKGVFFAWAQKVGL
# Chain of Glutathione peroxidase 1 (Homo sapiens) (P07203 whole entry, looked up): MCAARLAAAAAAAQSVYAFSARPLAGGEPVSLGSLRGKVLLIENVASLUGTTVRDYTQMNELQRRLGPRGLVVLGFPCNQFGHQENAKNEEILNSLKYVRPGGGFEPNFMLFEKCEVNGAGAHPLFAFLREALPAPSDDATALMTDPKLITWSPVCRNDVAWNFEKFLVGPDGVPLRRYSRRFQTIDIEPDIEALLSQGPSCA
smiles,measurement,setting,value
CCCN1CCC=C(c2cc(-c3ccc(C)cc3)no2)C1,outcome,[1],inactive
same,Potency,[2],6.48 µM (active)
same,Potency,[3],inactive
same,Potency,[4],inactive
same,Potency,[5],inactive
same,Potency,[6],inactive
O=C(NO)c1ccc(CC(=O)N(CCO)c2ccccc2)cc1,outcome,[1],inactive
same,Potency,[3],inactive
same,Potency,[4],inactive
same,Potency,[7],inactive
same,Potency,[8],inactive
same,Potency,[6],inactive
COc1ccc2nc3n[nH]c(C)c3c(NCCOCCO)c2c1,activity,[9],-59.3%
same,Potency,[10],27.1 µM (active)
same,activity,[11],-38.5%
same,activity,[12],-54.6%
same,Potency,[3],inactive
same,Potency,[7],inactive
same,Potency,[8],inactive
same,Potency,[6],inactive
CCCc1ccc(OCC(=O)N(Cc2nc(-c3cccnc3)no2)C(C)C)cc1,outcome,[1],inactive
same,Potency,[2],inactive
same,Potency,[3],inactive
same,Potency,[4],inactive
same,Potency,[5],inactive
same,Potency,[8],inactive
same,Potency,[6],inactive
CCCC(CCC)C(N)=O,outcome,[1],inactive
CCCCCCCOc1cc2c(cc1/C(C)=C/c1ccc(C(=O)O)cc1)C(C)(C)CCS2(=O)=O,activity,[9],-11.5%
same,Potency,[10],27.1 µM (active)
same,activity,[11],-71.1%
same,activity,[12],-11.4%
same,Potency,[4],inactive
same,Potency,[7],inactive
same,Potency,[5],inactive
same,Potency,[8],inactive
same,Potency,[6],inactive
O=C(Nc1cc(C(F)(F)F)ccc1N1CCCCC1)c1ccncc1,outcome,[1],inactive
same,Potency,[2],inactive
same,Potency,[3],inactive
same,Potency,[4],inactive
same,Potency,[7],inactive
same,Potency,[5],inactive
same,Potency,[8],inactive
same,Potency,[6],inactive
CC(=O)C1=C(O)C=C2Oc3c(C(C)=O)c(O)c(C)c(O)c3[C@]2(C)C1=O,outcome,[1],inactive
same,outcome,[13],inactive
same,outcome,[14],inactive
same,outcome,[15],inactive
same,outcome,[16],inactive
same,Potency,[3],inactive
same,Potency,[4],inactive
same,Potency,[7],inactive
same,Potency,[8],inactive
COc1cc(C[C@H]2C(=O)OC[C@@H]2Cc2ccc(OC)c(OC)c2)ccc1O,outcome,[1],inactive
same,Potency,[3],inactive
same,Potency,[4],inactive
same,Potency,[7],inactive
same,Potency,[5],inactive
same,Potency,[8],inactive
same,Potency,[6],inactive
CC(C)CCNC(=O)[C@H](CC(C)C)NC(=O)[C@H]1O[C@@H]1C(=O)O,outcome,[1],inactive
same,Potency,[3],inactive
same,Potency,[4],inactive
same,Potency,[7],inactive
same,Potency,[5],inactive
same,Potency,[8],inactive
same,Potency,[6],inactive
COc1cc2c(NC3CCN(C(C)C)CC3)nc(N3CCC(F)(F)CC3)nc2cc1OCCCN1CCCC1,activity,[9],-11.2%
same,"activity change, negative = inhibition",[10],-0.0366%
same,activity,[11],-8.4%
same,activity,[12],-0.61%
same,Potency,[4],25.5 µM (active)
same,Potency,[7],inactive
same,Potency,[8],inactive
COc1cc2c(cc1OC)CN(C(=O)/C=C/c1c(-c3ccccc3)n(C)c3ncccc13)CC2,activity,[9],-6.33%
same,"activity change, negative = inhibition",[10],-4.03%
same,activity,[11],-30.5%
same,activity,[12],-5.99%
same,Potency,[4],inactive
same,Potency,[7],inactive
same,Potency,[5],inactive
same,Potency,[8],inactive
C[C@H]1CO[C@@H]2Cn3cc(C(=O)NCc4ccc(F)cc4F)c(=O)c(O)c3C(=O)N12,outcome,[1],inactive
same,Potency,[3],inactive
same,Potency,[4],inactive
same,Potency,[7],inactive
same,Potency,[8],inactive
same,Potency,[6],inactive
Fc1ccc(N2CCCCC2)c(NC(=S)c2ccncc2)c1,activity,[9],-6%
same,"activity change, negative = inhibition",[10],2.26%
same,activity,[11],-9.58%
same,activity,[12],-11.8%
same,Potency,[4],inactive
same,Potency,[5],inactive
same,Potency,[8],inactive
same,Potency,[6],inactive
COC1CCN(C(=O)c2cc(Cc3n[nH]c(=O)c4ccccc34)ccc2F)CC1,outcome,[1],inactive
same,Potency,[3],inactive
same,Potency,[4],inactive
same,Potency,[7],inactive
same,Potency,[5],inactive
same,Potency,[8],inactive
same,Potency,[6],inactive
CCC[C@H](N[C@H]1CCc2cc(F)cc(F)c2C1)C(=O)Nc1cn(C(C)(C)CNCC(C)(C)C)cn1,outcome,[1],inactive
same,Potency,[2],inactive
same,Potency,[3],inactive
same,Potency,[4],inactive
same,Potency,[7],inactive
same,Potency,[5],inactive
same,Potency,[8],inactive
same,Potency,[6],inactive
Cc1ccc(CNc2ncnc3ccc(-c4ccc(CO)o4)cc23)o1,activity,[9],-5.85%
same,"activity change, negative = inhibition",[10],-1.25%
same,activity,[11],-7.73%
same,activity,[12],-9.87%
same,Potency,[3],inactive
same,Potency,[7],inactive
same,Potency,[5],inactive
same,Potency,[8],inactive
same,Potency,[6],inactive
